This note sets out measurements from PubChem BioAssay (Tox21).

Inconclusive results are not listed. Where a call stands in place of a potency, no number is given. Values without a mark were called inactive. Active and inactive are the calls of the source. The call rests on the fitted dose curve.

The nature of this assay: p53 small molecule agonists, cell-based qHTS assay with rat liver microsomes (AID 1963578). As to conditions: HCT-116 p53RE-bla, beta-lactamase ratio, 16 h; series mostly up to 66 µM. An excerpt:
U.S. Tox21 Program National Center for Advancing Translational Sciences [NCATS] Division of Preclinical Innovation [DPI] U.S. Environmental Protection Agency [EPA] National Institutes of Environmental Health Sciences [NIEHS] National Toxicology Program [NTP] U.S. Food and Drug Administration [FDA] Tox21 Assay Overview: p53, a tumor suppressor protein, is activated following cellular insult, including DNA damage and other cellular stresses. The activation of p53 regulates cell fate by inducing DNA repair, cell cycle arrest, apoptosis, or cellular senescence. The activation of p53, therefore, is a good indicator of DNA damage and other cellular stresses. […] The activation of the reporter gene under culture conditions can be detected by fluorescence intensity. This cell line was used to screen the Tox21 10K compound library in the condition of presence of rat liver microsomes and to identify agonists that activate the p53 signaling pathway after in vitro metabolic activation (Ooka et al., Archive of Toxicology 96:1975-1987, 2022).
Tox21 Assay Protocol Summary: The p53RE-bla cells were dispensed at 4,000cells/3ul/well in 1536-well black-clear bottom plates. After the assay plates were incubated at 37 C, 5% CO2 incubator for 5 hours, 23 nL of compounds dissolved in DMSO, positive controls or DMSO only was transferred to the assay plate. Following compound addition, 3 uL of rat liver microsomes (Molecular Toxicology, Boone, NC) at final concentration of 0.5 mg/mL and 1uL of Beta-Nicotinamide adenine dinucleotide 2-phosphate (NADPH) at final concentration of 0.5 mg/mL were transferred to the assay plate. The plates were incubated at 37 C for 16 hours. 1 uL of LiveBLAzer detection mixture was added to each well and the plates were incubated at room temperature in the dark for 2 h.
On the technique in general: qHTS replaces the single test concentration by a dilution series.
On to `COc1cc2ncnc(Nc3ccc(F)c(Cl)c3)c2cc1OCCCN1CCOCC1`, for which the Potency entry is “inactive”.

`CCCCCCCC/C=C/CCCCCCCC1=NCCN1CCO`: the Potency entry was “inactive”.

For the compound `CC(C(=O)O)c1ccc(C(=O)c2cccs2)cc1` (stereo not given), the Potency result was “inactive”.

`CC(C)(C)c1cc(/C=C2\SC(=N)NC2=O)cc(C(C)(C)C)c1O`: the Potency result is “inactive”.

As for `CCN(CC)CCNC(=O)COc1ccc(OC)cc1`, the Potency entry was “inactive”.

As for `Cc1cc(O)c2c(O)c3c(O)cccc3cc2c1`, the Potency entry was “inactive”.

Consider `c1ccc(-c2ccc(C(c3ccccc3)n3ccnc3)cc2)cc1` (stereo not given), for which the Potency result was “inactive”.

With `CCCc1ccc(OCC(=O)N2CCN(C(=O)COc3ccc(CCC)cc3OC)CC2)c(OC)c1`, the Potency result is “inactive”.

In the case of `CCOB(OCC)OCC`, the Potency result is “inactive”.

On to `CCc1cc(C2=C(C(=O)O)N(c3ccccc3C(F)(F)F)S(=O)(=O)c3ccccc32)cc2c1OCO2`, for which the Potency result is “inactive”.

Take `CC(C)(C)c1csc(-c2cc3cc(OCc4ccccc4CC(=O)O)ccc3o2)n1`: the Potency result is “inactive”.

On to `O=C(/C=C/c1ccc([N+](=O)[O-])cc1)c1ccccc1`, for which the Potency result was “inactive”.

With `Cc1onc(-c2c(Cl)cccc2Cl)c1C(=O)Cl`, the Potency entry is “inactive”.

For `CN(C)CCCN(C)C`, the activation is 5.56% [at 5.99 µM].

Turning to `CC(=O)/C(C)=C/C1C(C)=CCCC1(C)C` (stereo not given), the Potency entry was “inactive”.

With `O=C(Cl)c1ccc(Cl)cc1Cl`, the Potency entry is “inactive”.

As to `COc1ccc(C2CNC(=O)C2)cc1OC1CCCC1` (stereo not given), the Potency result is “inactive”.

As for `C1CCC(C(CC2CCCCN2)C2CCCCC2)CC1` (stereo not given), the Potency entry was “inactive”.

As to `CCOC(=O)NCCOc1ccc(Oc2ccccc2)cc1`, the Potency result was “inactive”.

As to `Cc1cc(CCN2CCN(c3nsc4ccccc34)CC2)cc2c1NC(=O)CC2(C)C`, the Potency entry was “inactive”.

With `CSc1c(Cl)c(Cl)c(Cl)c(Cl)c1Cl`, the Potency entry was “inactive”.

As for `O=C(O)[C@H](O)c1ccccc1`, the Potency entry is “inactive”.

For the compound `O=C(NCC(O)CO)c1c(I)c(C(=O)NCC(O)CO)c(I)c(N(CCO)C(=O)CO)c1I` (stereo not given), the Potency result was “inactive”.

Turning to `CCCC1C(CC)=CC(CC)=CN1c1ccccc1` (stereo not given), the Potency entry was “inactive”.

As for `Oc1ccc(C2(c3ccc(O)c(C4CCCCC4)c3)CCCCC2)cc1C1CCCCC1`, the Potency entry was “inactive”.

As for `CC(C)(C)c1ccc(OC(=O)c2ccccc2O)cc1`, the Potency result was “inactive”.

As to `CN(C)C(=O)NC1(c2ccccc2)CCN(CC[C@@]2(c3ccc(F)c(F)c3)CN(C(=O)c3ccccc3)CCO2)CC1`, the Potency entry is “inactive”.

With `CC(C)=CCNc1ncnc2c1ncn2[C@@H]1O[C@H](CO)[C@@H](O)[C@H]1O`, the Potency result is “inactive”.

On to `CC(=O)Oc1ccc(C(=C2CCCCC2)c2ccc(OC(C)=O)cc2)cc1`, for which the Potency entry is “inactive”.

As for `COc1cc(C(=O)OCCCN2CCCN(CCCOC(=O)c3cc(OC)c(OC)c(OC)c3)CC2)cc(OC)c1OC`, the Potency entry was “inactive”.

With `Brc1ccccc1-c1ccccc1`, the Potency result is “inactive”.

Regarding `COC(C(=O)O)c1ccccc1` (stereo not given), the Potency result is “inactive”.

As for `OCCN1CCN(CCCN2c3ccccc3Sc3ccc(C(F)(F)F)cc32)CC1`, the Potency result was “inactive”.

For `CCN(CC)c1ccc(N=Nc2ccccc2)cc1`, the Potency entry is “inactive”.

Take `OCCN1CCN(CCCN2c3ccccc3Sc3ccc(Cl)cc32)CC1`: the Potency result is “inactive”.

`Cc1c(C(=O)O)c(O)cc2c1C(=O)c1c(O)c([C@@H]3O[C@H](CO)[C@@H](O)[C@H](O)[C@H]3O)c(O)c(O)c1C2=O`: the Potency entry is “inactive”.

As for `O=C1C=CC(=O)N1`, the Potency result is “inactive”.

As to `CC(=O)OC(C(=O)c1ccccc1)c1ccccc1` (stereo not given), the Potency entry was “inactive”.

For `CN(C)C(=O)Oc1cccc([N+](C)(C)C)c1`, the Potency entry is “inactive”.

For `CCN(CC)c1ccc(C(=C2C=CC(=[N+](CC)CC)C=C2)c2cc(S(=O)(=O)O)ccc2S(=O)(=O)[O-])cc1`, the Potency result was “inactive”.
